From PubChem BioAssay
The source made the active and inactive calls.

What was measured:
[1] = E. coli DRC41 culture turbidity changes, primary screen, E. coli filamentation inducer project, strain DRC41, OD650, 48 h (AID 1152);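 note: E. coli MC1000 strain DRC41 lacking acrAB efflux pump and sulA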; conditions: E. coli DRC41 (acrAB sulA), higher = more signal, called active from +8 up or from −8 down
[2] = small-molecule binders of probe aLefty1, primary screen, biochemical, small-molecule microarray, 635/667 nm fluorescence (AID 1153); conditions: higher = more signal;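 note: score merges spot fluorescence with signal-to-noise ratio from the scanned slide images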
[3] = PSAC antagonists in infected red cells, primary screen, cell-based, P. falciparum Indochina, OD700, 1 h (AID 1154); conditions: P. falciparum Indochina infected RBC osmotic lysis, higher = more signal, called active from +8 up or from −8 down
[4] = PSAC antagonists in infected red cells, primary screen, cell-based, P. falciparum Indochina, OD700, 2 h (AID 1155);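 note: lysis reports solute entry through the parasite surface anion channel PSAC; channel blockers reduce lysis of infected cells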; conditions: P. falciparum Indochina infected erythrocytes, osmotic lysis OD700; higher = more signal, called active from +8 up or from −8 down
[5] = osmotic lysis modulators in infected erythrocytes, primary screen, PSAC antagonist project, cell-based, P. falciparum Indochina, OD700, 3 h (AID 1156); conditions: higher = more signal, called active from +8 up or from −8 down
[6] = PSAC antagonists in infected red cells, primary screen, cell-based, P. falciparum Indochina, OD700, 18 h (AID 1157); conditions: P. falciparum Indochina infected erythrocytes, osmotic lysis OD700, 18 h; higher = more signal, called active from +8 up or from −8 down
[7] = modulators of S6 phosphorylation in cells, primary screen, cell-based, A549, cytoblot, luminescence, serum-stimulated (AID 1158); conditions: A549 phospho-S6 cytoblot, 5 h, higher = more signal;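 note: serum-stimulated A549 lung adenocarcinoma cells; signal is phosphorylated S6 detected by cytoblot immunostaining with HRP secondary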
[8] = target: NADPH oxidase 2 (Homo sapiens) (UniProt P04839); assay: NOX2-dependent H2O2 signal modulators, primary screen, NOX inhibitor project, cell-based, HEK293-NOX2, PMA-stimulated, Amplex Red fluorescence (AID 1159); conditions: 45 min, higher = more signal, called active from +8 up or from −8 down; note: test concentration not given here
[9] = target: NADPH oxidase 4 (Homo sapiens) (UniProt Q9NPH5); assay: NOX4-dependent H2O2 signal modulators, primary screen, NOX inhibitor project, cell-based, HEK293-NOX4, tetracycline-induced, Amplex Red fluorescence (AID 1160); conditions: 45 min, higher = more signal, called active from +8 up or from −8 down
[10] = target: NADPH oxidase 5 (Homo sapiens) (UniProt Q96PH1); assay: NOX5-dependent H2O2 signal modulators, primary screen, NOX inhibitor project, cell-based, HEK293-NOX5, Amplex Red fluorescence (AID 1161); conditions: HEK293-NOX5, ionomycin, 45 min, higher = more signal
NADPH oxidase 5 (Homo sapiens), sequence (Q96PH1 whole entry, looked up): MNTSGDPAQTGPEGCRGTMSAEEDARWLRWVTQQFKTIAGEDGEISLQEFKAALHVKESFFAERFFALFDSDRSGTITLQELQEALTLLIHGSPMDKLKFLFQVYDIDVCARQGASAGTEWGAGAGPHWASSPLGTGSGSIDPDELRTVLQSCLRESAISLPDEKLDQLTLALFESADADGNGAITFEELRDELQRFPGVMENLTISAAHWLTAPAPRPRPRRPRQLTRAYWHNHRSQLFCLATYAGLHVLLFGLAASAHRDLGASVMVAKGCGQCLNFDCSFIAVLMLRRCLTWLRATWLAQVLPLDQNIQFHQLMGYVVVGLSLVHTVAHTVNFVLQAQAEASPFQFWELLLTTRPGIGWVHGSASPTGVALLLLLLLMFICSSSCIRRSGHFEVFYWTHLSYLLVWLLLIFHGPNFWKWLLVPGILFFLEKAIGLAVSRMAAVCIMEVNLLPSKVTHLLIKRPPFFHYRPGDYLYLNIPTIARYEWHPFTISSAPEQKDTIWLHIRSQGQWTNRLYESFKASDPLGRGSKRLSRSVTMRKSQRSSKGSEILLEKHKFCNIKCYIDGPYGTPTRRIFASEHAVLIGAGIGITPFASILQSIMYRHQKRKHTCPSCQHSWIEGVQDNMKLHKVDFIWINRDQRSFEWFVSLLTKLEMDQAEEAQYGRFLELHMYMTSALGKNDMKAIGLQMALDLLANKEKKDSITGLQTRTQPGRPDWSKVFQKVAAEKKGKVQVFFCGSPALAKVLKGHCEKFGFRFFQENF

NADPH oxidase 4 (Homo sapiens), sequence (Q9NPH5 whole entry, looked up): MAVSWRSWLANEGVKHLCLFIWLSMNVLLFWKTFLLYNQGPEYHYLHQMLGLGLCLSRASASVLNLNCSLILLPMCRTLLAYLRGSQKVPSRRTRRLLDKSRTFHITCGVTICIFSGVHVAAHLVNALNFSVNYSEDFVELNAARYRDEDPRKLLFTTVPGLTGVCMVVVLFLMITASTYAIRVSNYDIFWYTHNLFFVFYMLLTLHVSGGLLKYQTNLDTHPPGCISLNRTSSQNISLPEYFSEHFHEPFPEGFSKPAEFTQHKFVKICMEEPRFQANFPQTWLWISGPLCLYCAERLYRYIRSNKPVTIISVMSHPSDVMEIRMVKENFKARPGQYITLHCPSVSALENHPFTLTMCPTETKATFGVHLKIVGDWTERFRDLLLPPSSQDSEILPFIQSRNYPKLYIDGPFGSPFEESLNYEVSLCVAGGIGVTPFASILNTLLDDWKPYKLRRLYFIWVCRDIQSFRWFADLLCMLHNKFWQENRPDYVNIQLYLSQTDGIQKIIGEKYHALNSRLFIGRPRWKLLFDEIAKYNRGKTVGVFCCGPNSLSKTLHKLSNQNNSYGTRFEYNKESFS
NADPH oxidase 2 (Homo sapiens), sequence (P04839 whole entry, looked up): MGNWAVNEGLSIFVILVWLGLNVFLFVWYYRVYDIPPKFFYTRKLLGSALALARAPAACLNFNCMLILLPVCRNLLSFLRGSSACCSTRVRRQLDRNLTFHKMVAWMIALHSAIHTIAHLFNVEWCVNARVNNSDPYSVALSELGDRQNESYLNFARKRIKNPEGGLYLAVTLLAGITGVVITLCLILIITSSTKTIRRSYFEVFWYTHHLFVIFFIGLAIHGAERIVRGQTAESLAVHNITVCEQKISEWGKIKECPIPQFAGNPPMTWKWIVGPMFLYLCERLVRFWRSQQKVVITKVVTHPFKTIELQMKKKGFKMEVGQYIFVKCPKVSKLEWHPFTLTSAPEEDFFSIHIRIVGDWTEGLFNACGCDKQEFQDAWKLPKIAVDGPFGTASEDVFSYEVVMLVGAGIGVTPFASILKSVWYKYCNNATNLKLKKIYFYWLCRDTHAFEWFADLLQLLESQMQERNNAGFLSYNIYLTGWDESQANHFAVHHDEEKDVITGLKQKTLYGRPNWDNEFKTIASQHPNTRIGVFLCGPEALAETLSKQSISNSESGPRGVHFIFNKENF

Row | Structure (SMILES) | z-score [1] | composite z-score [2] | z-score [3] | z-score [4] | z-score [5] | z-score [6] | z-score [7] | z-score [8] | z-score [9] | z-score [10]
1 | NC(=O)[C@@H]1[C@H]2C(=O)O[C@H](c3ccccc3)[C@H](c3ccccc3)N2[C@H](c2ccc(O)cc2)[C@@]12C(=O)Nc1ccc(C#CC3=CCCCC3)cc12 | -1.1 (inactive) | 1.47 | 1.78 (inactive) | 1.07 (inactive) | -0.491 (inactive) | 1.27 (inactive) | -0.7 | 0.615 (inactive) | 0.196 (inactive) | -0.325
2 | COC(=O)[C@H](Cc1ccccc1)N[C@H](/C=C/C1CC1)[C@@H](O)Cc1ccccc1 | 1.85 (inactive) | -0.235 | 0.786 (inactive) | -0.96 (inactive) | -0.868 (inactive) | -1.83 (inactive) | 2.14 | 0.455 (inactive) | 0.0154 (inactive) | -2.49
3 | [N-]=[N+]=Nc1ccccc1C[C@]1(C(=O)N2CCCCC2)COC(c2ccc(OCCCO)cc2)=N1 | 0.891 (inactive) | 0.371 | 23.1 (active) | 9.64 (active) | 3.34 (inactive) | 1.77 (inactive) | -0.391 | -4.46 (inactive) | -0.826 (inactive) | -1.79
4 | COc1cc(CO)cc(I)c1O[C@H]1C=C(C(=O)NCCO)C[C@@H](NC[C@@H]2CCCO2)[C@@H]1O | 2.35 (inactive) | -0.0075 | 3.81 (inactive) | 0.585 (inactive) | 1.4 (inactive) | 0.303 (inactive) | 0.687 | -0.144 (inactive) | 0.492 (inactive) | -0.0544
5 | CO[C@H]1O[C@H](CO)[C@@H](OC(=O)Nc2ccc(Br)cc2)[C@@H]2OC(=O)[C@H](Cc3cccc(Br)c3)C/C=C/C[C@@H](Cc3cccc(Br)c3)C(=O)O[C@@H]12 | 1.7 (inactive) | -0.007 | 2.13 (inactive) | 0.623 (inactive) | -0.147 (inactive) | 0.951 (inactive) | 0.0914 | -1.42 (inactive) | -0.686 (inactive) | 0.0667
6 | COCCOC(=O)N1C(=O)[C@@]2(c3cc(C#CCCO)ccc31)[C@H](c1ccc(OCCO)cc1)N1[C@H](c3ccccc3)[C@H](c3ccccc3)OC(=O)[C@H]1[C@@H]2C(N)=O | 0.391 (inactive) | 0.0329 | 12.1 (active) | 2.16 (inactive) | 0.136 (inactive) | 0.932 (inactive) | -0.296 | 1.93 (inactive) | -0.511 (inactive) | 0.419
7 | O=C(CS)NCCCCCNC(=O)[C@@H]1C[C@@H]2C(=O)NCC(=O)N2[C@@H]1c1cccc(OCCO)c1 | 3.02 (inactive) | 0.269 | 2.11 (inactive) | 0.151 (inactive) | -1.32 (inactive) | -1.85 (inactive) | 1.86 | 1.52 (inactive) | 1.06 (inactive) | 1.49
8 | C=CCNC(=O)[C@H]1[C@@H]2C(=O)O[C@@H](c3ccccc3)[C@@H](c3ccccc3)N2[C@@H](c2ccc(OCCO)cc2)[C@]12C(=O)Nc1ccc(C#CCC(C(=O)OC)C(=O)OC)cc12 | -0.283 (inactive) | 0.128 | 3.01 (inactive) | 0.664 (inactive) | -0.291 (inactive) | 0.117 (inactive) | -0.602 | 1.48 (inactive) | 1.21 (inactive) | 0.45
9 | CN1C(=O)C2C=CC(C(O)c3ccc(F)cc3)N(N(c3ccccc3)c3ccccc3)C2C1=O (stereo not given) | -1.46 (inactive) | -0.483 | 0.362 (inactive) | 1.27 (inactive) | 0.39 (inactive) | 1.17 (inactive) | -1.16 | -0.948 (inactive) | -1.82 (inactive) | -1.39
10 | OCC1C=C(/C=C/c2ccccc2)CN1Cc1ccccc1Br (stereo not given) | 0.785 (inactive) | 0.457 | 6.56 (inactive) | 0.673 (inactive) | 1.17 (inactive) | 0.499 (inactive) | 0.0524 | 0.887 (inactive) | -2.84 (inactive) | -0.691
11 | O[C@@H](Cc1ccccc1)[C@@H](/C=C/C1CC1)NCc1cccc(Cl)c1 | -1.12 (inactive) | -0.0295 | 1.27 (inactive) | 1.03 (inactive) | 0.972 (inactive) | 0.721 (inactive) | 0.528 | -0.115 (inactive) | -0.302 (inactive) | -2.08
12 | COCC(=C=CC[C@H](O)c1cccc(OCCO)c1)CCO | 0.223 (inactive) | -0.0508 | 2.69 (inactive) | -0.115 (inactive) | 0.104 (inactive) | 0.0864 (inactive) | 0.0095 | -1.67 (inactive) | -0.625 (inactive) | -0.539
13 | C=C(CCCC)/C(=C/C[C@H](OC(=O)c1ccncc1)c1ccc(OCCO)cc1)c1cc(C(=O)OC)ccc1OC | 0.695 (inactive) | -0.103 | 20.9 (active) | 1.88 (inactive) | 2.24 (inactive) | -0.722 (inactive) | 0.769 | -1.96 (inactive) | -1.3 (inactive) | -2.54
14 | O=C1C2C=CC(C(O)C=Cc3ccc([N+](=O)[O-])cc3)N(n3cnnc3)C2C(=O)N1Cc1ccccc1 (stereo not given) | -0.892 (inactive) | 0.406 | 4.59 (inactive) | 1.03 (inactive) | 0.956 (inactive) | 0.83 (inactive) | -0.584 | -0.526 (inactive) | -0.711 (inactive) | -0.3
15 | O=C(NCc1ccccc1)[C@@H]1c2ccccc2C(=O)N(C2Cc3ccccc3C2)[C@H]1c1ccc(CO)cc1 | -1.25 (inactive) | 0.315 | 3.46 (inactive) | -0.627 (inactive) | -0.0549 (inactive) | 0.353 (inactive) | -0.543 | -0.0422 (inactive) | -1.3 (inactive) | -1.41
16 | C=C(C)[C@@H]1CC=C(C(O)C2C=CC3C(=O)NC(=O)C3N2Nc2ccc(Cl)cc2Cl)CC1 (stereo not given in full) | -2.9 (inactive) | 0.266 | 5.74 (inactive) | 1.4 (inactive) | -0.372 (inactive) | 1.61 (inactive) | -1.02 | -2.38 (inactive) | -6.41 (inactive) | -3.51
17 | CC=CC(O)C1C=CC2C(=O)N(C)C(=O)C2N1N(c1ccccc1)c1ccccc1 (stereo not given) | -1.3 (inactive) | -0.101 | -0.553 (inactive) | 0.603 (inactive) | -0.461 (inactive) | 1.12 (inactive) | -0.674 | -0.633 (inactive) | -0.176 (inactive) | -0.111
18 | CN(C)CCCCCCNC(=O)[C@@H]1C[C@@H]2C(=O)N3CCC[C@H]3C(=O)N2[C@@H]1c1ccc(O)cc1 | 1.12 (inactive) | 0.457 | 0.974 (inactive) | -1.24 (inactive) | 1.09 (inactive) | -1.93 (inactive) | 1.12 | -0.245 (inactive) | -0.176 (inactive) | 0.884
19 | C=CCN1C(=O)[C@]2(Cc3ccccc3)N=C(c3ccc(OCCCO)cc3)O[C@@H]2c2ccccc21 | 0.567 (inactive) | 0.43 | 33.1 (active) | 30.1 (active) | 2.14 (inactive) | 10.2 (active) | -0.204 | -1.78 (inactive) | 0.46 (inactive) | 1.07
20 | CC1CC/C=C\[C@H]2OC34C=CCN(Cn5nnc6ccccc65)C(=O)[C@H]3N(CCCCCO)C(=O)[C@@H]4C2C(=O)O1 (stereo not given in full) | 0.996 (inactive) | -0.624 | 0.586 (inactive) | 0.253 (inactive) | 0.193 (inactive) | 0.626 (inactive) | 0.0478 | 0.664 (inactive) | 0.341 (inactive) | 1.68
21 | CC(C)(C)OC(=O)CC[C@@]1(C(=O)N2CCCCC2)N=C(c2ccc(OCCCO)cc2)O[C@@H]1c1ccccc1 | -0.56 (inactive) | 0.349 | 26.6 (active) | 19.2 (active) | 1.79 (inactive) | 2.14 (inactive) | -0.354 | -2.08 (inactive) | 1.7 (inactive) | 0.0911
